High-throughput results deposited in PubChem BioAssay by NMMLSC.
Myeloid diff 2: induction of myeloid progenitor differentiation, primary screen, cell-based, flow cytometry, MLPCN library; ER-HoxA9 myeloid progenitors, lysozyme-GFP differentiation; calls only at 10 µM; hit rate 1% among 360,000; AID 624256, 2012;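 active = normalized GFP-positive differentiation at or above the plate's own cutoff, the solvent-only control mean plus 3 SD; inconclusive = no clear call, values can overlap the other calls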;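 also: cells exposed to compound for four days before flow analysis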
AGP1-GFP MLPCN: modulators of AGP1-GFP expression in yeast TOR pathway, primary screen, cell-based, multiplex flow cytometry, S. cerevisiae, MLPCN library; AID 2066, 2009; GFP response vs DMSO, % at 10 µM; hit rate 0.02% among 320,000; 3 h; GFP as percent of DMSO wells;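 active = GFP response relative to DMSO above a set limit, near screen average plus 3 SD, cut at about 150% in these data; inconclusive = fewer than 70 cells counted for the yeast strain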;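 also: median GFP channel fluorescence of the gated AGP1 strain per well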
RPL19A TOR yeast: RPL19A-GFP expression modulators in yeast, primary screen, cell-based, S. cerevisiae, multiplex flow cytometry, MLPCN; S. cerevisiae RPL19A-GFP strain, 3 h; active compounds read low; percent response vs DMSO, % at 10 µM; hit rate 0.3% among 330,000; AID 2025, 2009;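 active = percent response vs DMSO below 50%; inconclusive = fewer than 70 events counted for the yeast strain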;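 also: median channel GFP fluorescence of the barcoded RPL19A-GFP strain; ratio of sample median GFP to plate DMSO average so 100% = DMSO; lower means less RPL19A-GFP as with rapamycin TOR inhibition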
LAP4-GFP MLPCN: modulators of LAP4-GFP expression in yeast, primary screen, S. cerevisiae, multiplex flow cytometry, MLPCN library; 3 h; median GFP as percent of DMSO wells; GFP response vs DMSO, % at 10 µM; hit rate 0.34% among 320,000; AID 2023, 2009;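 active = GFP response vs DMSO above a set limit, about the screen mean plus 3 SD, cut at about 150% in these data; inconclusive = under 70 cell events counted for the yeast strain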
CIT2 TOR yeast: modulators of CIT2-GFP expression in yeast, primary screen, S. cerevisiae, GFP fusion, multiplex flow cytometry, MLPCN library; hit rate 0.065% among 320,000; S. cerevisiae CIT2-GFP strain, 3 h; 100 means same as DMSO wells; GFP response vs DMSO, % at 10 µM; AID 2029, 2009;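 active = GFP response relative to DMSO above a set limit, near the screen mean plus 3 SD, cut at about 150% in these data; inconclusive = Fewer than 70 cells measured for a yeast strain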;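 also: ratio of well median GFP fluorescence to mean of DMSO wells on the plate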
MEP2-GFP yeast: modulators of MEP2-GFP levels in yeast, primary screen, S. cerevisiae, multiplex flow cytometry, MLPCN library | S. cerevisiae MEP2-GFP strain, 3 h; 100% = DMSO control level | GFP response vs DMSO, % at 10 µM | hit rate 0.51% among 330,000;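 active = GFP response versus DMSO above a set limit, roughly screen mean plus 3 SD, cut at about 180% in these data; inconclusive = fewer than 70 cells counted for a yeast strain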;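 also: median GFP fluorescence of the barcode-gated MEP2-GFP cells per well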
Starred values were filed as active, the others as inactive; i = inactive; u = inconclusive; x = no result shown; + = active, no number; [ ] = another dose, or the depositor's remark. In the library only some 1.8% were active in any assay of this set; here they are far more common.

SMILES	Myeloid diff 2	AGP1-GFP MLPCN	RPL19A TOR yeast	LAP4-GFP MLPCN	CIT2 TOR yeast	MEP2-GFP yeast
CCN1CCN(C(=O)CN(c2ccc(F)cc2)S(=O)(=O)c2ccc(OC)c(OC)c2)CC1	i	93	104	88	98	103
CN(C(=O)CSc1nc(O)cc(=O)n1-c1ccccc1F)c1ccccc1	i	102	98	94	x	101
O=C(c1ccccc1F)N1CCCc2ccccc21	+	99	104	104	96	105
O=C1c2ccccc2-n2c1nc1ccccc1c2=O	+	101	98	116	107	102
S=c1[nH]nc(NCCCN2CCOCC2)s1	i	31	51	104	104	327*
Cc1cccc(NC(=O)C2CCCN2C(=O)OCC(C)C)c1 (configuration not stated)	i	24	58	95	u	231*[may fluoresce violet]
O=C(Nc1ncccc1O)c1ccc(NS(=O)(=O)c2ccc3[nH]c(=O)[nH]c3c2)cc1	i	x	x	x	x	x
Cn1c(N2CCCC2)nc2c1c(=O)n(Cc1ccc(Cl)cc1)c(=O)n2C	i	100	99	162*	72	99
O=c1cnnc(SCc2ccc([N+](=O)[O-])cc2)[nH]1	i	108	115	121	174*	166
Cc1cc([N+](=O)[O-])ccc1NC(=O)CN1C2CCC1CC(NC(=O)NC13CC4CC(CC(C4)C1)C3)C2 (configuration not stated)	+	104	100	100	110	96
COc1ccc(CCNC2CC(=O)N(CCc3ccc(OC)c(OC)c3)C2=O)cc1OC (configuration not stated)	i	x	x	x	x	x
C=CCC(C=C)S(=O)(=O)c1ccc(C)cc1 (configuration not stated)	+	104	103	111	102	102
CC(C)(C)c1ccc(C(=O)N2CCN(C(=O)C3CCCCC3)CC2)cc1	i	113	93	101	152*[may fluoresce green]	106
O=C(NC(=S)Nc1ccccc1Br)c1ccco1	i	99	104	84	114	101
CC1CCN(c2ccccc2NC(=O)c2ccc([N+](=O)[O-])o2)CC1	u	101	102	94	100	102
COc1ccc(OC)c(C2=NOC(C(=O)Nc3ccccc3SC)C2)c1 (configuration not stated)	i	96	93	103	86	94
O=C(NCCc1ccccc1)C1CCC(Cn2c(=O)c3ccccc3n(Cc3cccc(Cl)c3)c2=O)CC1 (configuration not stated)	i	29	36*[may fluoresce violet]	105	u	142
Cc1ccc(NC(=O)CSc2nnc(C)n2CC2CCCO2)cc1 (configuration not stated)	+	111	106	107	110	107
CCc1ccc(NC(=O)c2noc3c2CCc2ccccc2-3)cc1	i	u	13*[may fluoresce violet]	106	u	237*[may fluoresce violet]
CCC(C)c1ccc(N(C(=O)c2ccco2)C(C(=O)NC2CCCC2)c2cccnc2)cc1 (configuration not stated)	i	15	55	71	u	271*[may fluoresce violet]
Cc1ccc(C(=O)N/C(=C\c2cn(C)c3ccccc23)C(=O)NCCN2CCOCC2)cc1	i	u	34*[may fluoresce violet]	63	u	231*[may fluoresce violet]
Cn1c(=O)oc2cc(S(=O)(=O)CCC(=O)NCCc3ccccc3)ccc21	i	106	106	100	104	115
CCC(Oc1ccccc1)C(=O)Nc1ccc(S(=O)(=O)Nc2cnc3ccccc3n2)cc1 (configuration not stated)	i	103	102	101	94	105
CC(C)(C)NC(=O)C(c1ccco1)N(C(=O)Cn1nnc(-c2ccc(F)cc2)n1)c1ccccc1F (configuration not stated)	i	108	99	96	103	110
Cc1cc(C)n2nc(C(=O)OCC(=O)Nc3ccc4c(c3)OCCO4)nc2n1	i	106	99	105	101	108
COc1ccc(C2C(C(C)=O)=C(O)C(=O)N2CCCn2ccnc2)cc1OC (configuration not stated)	i	111	105	102	108	102
Cc1ccc2c(c1)N(CC(=O)N1CCN(c3ccccc3)CC1)C(=O)C(C)O2 (configuration not stated)	i	93	95	93	100	87
